Drawing on PMC7819943, “Rice protein-binding microarrays: a tool to detect cis-acting elements near promoter regions in rice”, this text covers binding signal for 47 sequences.

In all, about 35,000 sequences were measured (“fluorescence intensity (a.u.)”: median about 10,000, highest 2% from about 52,000 on). The sample as a whole holds a higher share of the highest values than the screen did.

This assay concerns the target T1, OsWOX13 (Oryza sativa, UniProt Q5QMM3 1-267).
T1 sequence: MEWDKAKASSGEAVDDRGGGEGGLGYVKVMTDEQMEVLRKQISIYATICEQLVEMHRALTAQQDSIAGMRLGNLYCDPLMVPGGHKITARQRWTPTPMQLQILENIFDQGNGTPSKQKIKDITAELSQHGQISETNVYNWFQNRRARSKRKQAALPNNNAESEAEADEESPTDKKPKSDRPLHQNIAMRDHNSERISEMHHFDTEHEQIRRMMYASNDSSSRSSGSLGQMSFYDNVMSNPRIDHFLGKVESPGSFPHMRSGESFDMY
The experiment in a line: protein-binding microarray (RPBM); PBS, 2% BSA, 51.3 ng/ul salmon testes DNA, 50 uM zinc acetate, 200 nM TF, 25 C, 1 h; high values mean tight binding. Conditions: protein: recombinant; tags: N-terminal polyhistidine and DsRed monomer fusion (pET32a); label: CyDye5-dUTP incorporated in the synthesized complementary strand; 3' TTTTT single-stranded linker to array surface; dsDNA, one strand shown. In a few lines:
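Per-feature fluorescence intensity (arbitrary units), read on an Axon 4000B scanner, is the binding signal. Transcription factors carrying an N-terminal polyhistidine tag and DsRed fusion were expressed in E. coli BL21-CodonPlus and purified on Ni–NTA. A custom Agilent array, made double-stranded by primer extension with Cy5-dUTP and blocked with 2% BSA, was incubated with 200 nM protein in PBS, 2% BSA, salmon testes DNA and 50 µM zinc acetate at 25 °C for 1 h and then washed.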
Regarding “TAAGTAATTATTAATTCTTTTCCTATCATTTGATTTATTGCGGAGTCACCTAGTGCAG”, the binding signal was 11700 fluorescence intensity (a.u.).

Regarding “CCGACCCGTTGGATTGATAAAACCAACTGCTTCCCGCTCCCGGAGTCACCTAGTGCAG”, the binding signal was 6190 fluorescence intensity (a.u.).

With “ATGCTTTGATTGAAATCAAGTACTCTGAAGCTAGTCATTCCGGAGTCACCTAGTGCAG”, the binding signal was 56700 fluorescence intensity (a.u.).

Turning to “ATGGGAGGTGAGATTGGGATTGGGAAATAAATGAATGGCTCGGAGTCACCTAGTGCAG”, the binding signal is 5250 fluorescence intensity (a.u.).

In the case of “CCTGCACAATCACTGGCTGATGCATCTGCAATGTCACCAACGGAGTCACCTAGTGCAG”, the binding signal was 4350 fluorescence intensity (a.u.).

Turning to “TGACCTAATTAATTATTTAACTAATAATAATTAGTGATTACGGAGTCACCTAGTGCAG”, the binding signal is 44500 fluorescence intensity (a.u.).

For “CCTTAATTTTCAGTGTTAGTAATTTTCATTAACTAATTCTCGGAGTCACCTAGTGCAG”, the binding signal is 16200 fluorescence intensity (a.u.).

Consider “GTAGGATTGGATGGATATAGGAGCCTGCCTTGCCTTCCTCCGGAGTCACCTAGTGCAG”, for which the binding signal was 6030 fluorescence intensity (a.u.).

For the sequence “CGGAATTAATCTGATTATGTGAGTGAATTGGCATTTTGAACGGAGTCACCTAGTGCAG”, the binding signal is 30700 fluorescence intensity (a.u.).

Regarding “AATCTTGGCAAATTTCCTTAATTTGAACCTACGTGTTAAACGGAGTCACCTAGTGCAG”, the binding signal was 5550 fluorescence intensity (a.u.).

With “ATATATATTGATTATATGTTTATTTTGTATGAAGATGTTCCGGAGTCACCTAGTGCAG”, the binding signal is 34900 fluorescence intensity (a.u.).

Take “AAAATTGAAAGTTTGATTGAAATTAGAACGATGTGACGAACGGAGTCACCTAGTGCAG”: the binding signal is 35500 fluorescence intensity (a.u.).

Take “AGGTGTACATGATTGTTTGCTTCCTTGCTGCAGCTCGGCGCGGAGTCACCTAGTGCAG”: the binding signal is 14100 fluorescence intensity (a.u.).

As to “TCTGATTATTAATTATCACTTTATCAGTCTCCAACGTTTACGGAGTCACCTAGTGCAG”, the binding signal is 40900 fluorescence intensity (a.u.).

On to “TACTGCTGGATTGAATTAATGGATCAAGACTGAATTTATCCGGAGTCACCTAGTGCAG”, for which the binding signal was 12100 fluorescence intensity (a.u.).

For the sequence “GTAAACTGCAATCAATCAGCCATTAAAATCTCATGCTCTGCGGAGTCACCTAGTGCAG”, the binding signal is 60000 fluorescence intensity (a.u.).

For “TCAAAATTGGAAGTTTTGTTGAAATTGAAACAATGTGATGCGGAGTCACCTAGTGCAG”, the binding signal was 19500 fluorescence intensity (a.u.).

For “GAATTGATGGAATTTAGGCCGCCAGCAAGCAAAGACCGAGCGGAGTCACCTAGTGCAG”, the binding signal was 13300 fluorescence intensity (a.u.).

As for “TGTTGATTTGCTACCCTTCCTTCCGTCCTCAACATTATCACGGAGTCACCTAGTGCAG”, the binding signal is 31600 fluorescence intensity (a.u.).

On to “CTCGAGGTCAAATCTTGATTAATTATGCTAATTAACGCGACGGAGTCACCTAGTGCAG”, for which the binding signal was 16800 fluorescence intensity (a.u.).

For “GTGGCATTTAGGTAATTAATTTAGTTTTATTTGTTACCTGCGGAGTCACCTAGTGCAG”, the binding signal was 10200 fluorescence intensity (a.u.).

Regarding “TTAATTACAAATTGATTTGATCACGTAGATAATTACATCACGGAGTCACCTAGTGCAG”, the binding signal was 62000 fluorescence intensity (a.u.).

For the sequence “TAACTAATTACCAAACAGATCGTACCCCACCATAAGAATCCGGAGTCACCTAGTGCAG”, the binding signal is 29200 fluorescence intensity (a.u.).

Turning to “ATACACCAGTTGATTATAATGACAGTGATATTATGGTGGACGGAGTCACCTAGTGCAG”, the binding signal was 17800 fluorescence intensity (a.u.).

Take “CACGAAATTAATTTAGCTCTACATCCGTTCTGTTTATGAACGGAGTCACCTAGTGCAG”: the binding signal was 8960 fluorescence intensity (a.u.).

In the case of “CTTTGACAGATTGGTGGGAGATAAGAGAAATGAGGAGGTGCGGAGTCACCTAGTGCAG”, the binding signal is 51900 fluorescence intensity (a.u.).

With “TTGCAAATAATTTGGAAAGGTAATATGAGCTACAGCTGTGCGGAGTCACCTAGTGCAG”, the binding signal was 7080 fluorescence intensity (a.u.).

Consider “AGTTAGTGATTATATGATTAATCTATGGTCCAAATTATCTCGGAGTCACCTAGTGCAG”, for which the binding signal is 23900 fluorescence intensity (a.u.).

With “GAGCTATTAGATTGGCTATAGATAAATTAGAGCTAGTAGTCGGAGTCACCTAGTGCAG”, the binding signal was 31600 fluorescence intensity (a.u.).

In the case of “AGTCGAGTCAACTTAATTAACTTAACTTCAACCGTCGCTACGGAGTCACCTAGTGCAG”, the binding signal is 5940 fluorescence intensity (a.u.).

“AGTTTTCAAAATTTGACTTTAAAATTTAAATCTTAAATCACGGAGTCACCTAGTGCAG”: the binding signal is 3970 fluorescence intensity (a.u.).

With “ACCATTGATGGTCCCAATTTAAAATATTTGGCCGAATCTTCGGAGTCACCTAGTGCAG”, the binding signal is 3840 fluorescence intensity (a.u.).

“TGATTGGTAATCAATCAATTATTATCATATACTCGCACTGCGGAGTCACCTAGTGCAG”: the binding signal was 62300 fluorescence intensity (a.u.).

In the case of “AATGATTGACAATACTTAGATTTCTTCCCTTAATTACATCCGGAGTCACCTAGTGCAG”, the binding signal was 54400 fluorescence intensity (a.u.).

For the sequence “TCCTAATTAATGTTAGAAATTTTCCTAATTAATGCTAGAACGGAGTCACCTAGTGCAG”, the binding signal was 28600 fluorescence intensity (a.u.).

In the case of “CAAATAATTATTATACTTTGTCATGTCATATAAACTATATCGGAGTCACCTAGTGCAG”, the binding signal is 17900 fluorescence intensity (a.u.).

In the case of “GGGGCAAATTGGTCTTGTCATGAAAGCTAAAAGCCAAAGGCGGAGTCACCTAGTGCAG”, the binding signal is 4730 fluorescence intensity (a.u.).

For the sequence “TAACAAACTATTCCTAATTAATAGATAAACTGCCATGCCGCGGAGTCACCTAGTGCAG”, the binding signal was 8390 fluorescence intensity (a.u.).

On to “TATTACATCGATCATATTGATTGTCGATTAGTACACCTTACGGAGTCACCTAGTGCAG”, for which the binding signal was 5790 fluorescence intensity (a.u.).

For “ACAACCAACTGATTGAAGACGTCCACGTGCTTCCTAAGATCGGAGTCACCTAGTGCAG”, the binding signal is 35200 fluorescence intensity (a.u.).

As for “CCTAAATTATTCTAAAATTAAAATGTTAATGGGGAAGTATCGGAGTCACCTAGTGCAG”, the binding signal is 19900 fluorescence intensity (a.u.).

On to “AATTGATGATGAAATAATGAATGATATTTGACAAGGAGCTCGGAGTCACCTAGTGCAG”, for which the binding signal was 17300 fluorescence intensity (a.u.).

For “TTAATTGATTCCATGAAGGTATAATGATACTTTTATGGTACGGAGTCACCTAGTGCAG”, the binding signal is 65000 fluorescence intensity (a.u.).

Regarding “TAACCTTAATTAATTGATTAAATTACAAATATTCTAGCCCCGGAGTCACCTAGTGCAG”, the binding signal is 44000 fluorescence intensity (a.u.).

On to “TTTTGATTGATAAGTATAACCATGTATAAGCGAAACAATGCGGAGTCACCTAGTGCAG”, for which the binding signal is 64500 fluorescence intensity (a.u.).

With “GGCTTGATTTATTGATTTGTTCTTTAGTACTCCAGTTCAACGGAGTCACCTAGTGCAG”, the binding signal was 25700 fluorescence intensity (a.u.).

As to “TGGAATTCATCTAATTATATCATTTTCCTCCATACTAGCTCGGAGTCACCTAGTGCAG”, the binding signal was 3430 fluorescence intensity (a.u.).
